Measurements: PubChem BioAssay AID720513 (Broad Institute, 2013)
Hit rate of the full screen: of about 2,100 compounds, about 480 (23%) were called active. Inconclusive results (about 5%) are left out. Only a sample is shown. Entries with a potency or affinity are not part of this list. A number with no mark means an inactive call.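 How the source made its calls: active means fitted curve reaches 40% activation at or below the top valid concentration, in every replicate test; inconclusive means replicate tests disagree on the call; inactive means the rest, including activity in the opposite direction.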

Test: activators raising PGC1a acetylation in cells, dose response, cell-based, cherry-picked samples, set 6 (AID 720513);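 further: cells made to overexpress flag tagged PGC1a plus GCN5 acetyltransferase by viral infection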
Conditions: U2OS PGC1a acetylation AlphaLISA, overnight, 0 = neutral, -100 = inhibitor control; series mostly up to 19.5 µM; activation (acetylation increase): at the top concentration

First: O=C(NNS(=O)(=O)c1ccc(F)cc1)c1ccc(S(=O)(=O)N2CCCCC2)cc1
Second: CCN(CC)S(=O)(=O)c1ccc(C(=O)Nc2cc(S(=O)(=O)N3CCOCC3)ccc2O)cc1
The “activation (acetylation increase)” value of the first is lower: 13% for the first, 19.8% for the second.

Compared with `N#CC1(NC(=O)Cn2ncc(Cl)c(Cl)c2=O)CCCCC1`, `CCC(=O)NC1(Cc2ccc(O)cc2)CCCCC1` is higher in “activation (acetylation increase)” value: -74.9% for the first, 6.88% for the second.

First: C#CCN(C[C@@H]1[C@@H](OC(=O)NCCCCCC)[C@@H](OC(=O)NCCCCCC)Cn2c(=O)ccc(=O)n21)S(=O)(=O)c1ccc(C)cc1
Second: Cc1ccc(S(=O)(=O)N(C)C[C@H]2Oc3ccc(NC(=O)CCC(F)(F)F)cc3C(=O)N([C@H](C)CO)C[C@@H]2C)cc1
The “activation (acetylation increase)” value of the first is lower: -98.2% for the first, 12.5% for the second.

Going from `CCN(CC)c1ccc(S(=O)(=O)N2CCOCC2)cc1NC(=O)Cn1nc(C)c([N+](=O)[O-])c1C` to `O=C(Nc1cc(S(=O)(=O)N2CCOCC2)ccc1Cl)c1cc([N+](=O)[O-])ccc1Cl`, the “activation (acetylation increase)” value falls from -32.7% to -92.3%.

First: O=C(Cn1cc(C(F)(F)F)ccc1=O)Nc1cc(S(=O)(=O)N2CCOCC2)ccc1Cl
Second: COc1ccc(S(=O)(=O)N(Cc2cc3ccc(OC)cc3[nH]c2=O)CC2COCCO2)cc1 (centres undefined)
The “activation (acetylation increase)” value of the first is higher: 6.03% for the first, 4.54% for the second.

Compared with `Cc1nn(CCCC(=O)O)c(C)c1[N+](=O)[O-]`, `CCN(CC)Cc1c(O)ccc2c([N+](=O)[O-])c(C)n(-c3ccc(OC)cc3)c12` is lower in “activation (acetylation increase)” value: -1.68% for the first, -12.3% for the second.

Compared with `COCCNC(=O)CN(C(=O)CCC(=O)Nc1ccccn1)c1ccc(OC)cc1`, `O=S(=O)(Nc1ccccn1)c1ccc(-n2cccn2)cc1` is higher in “activation (acetylation increase)” value: -17.2% for the first, 9.09% for the second.

Compared with `Cc1cccc(CCN(CC(=O)NC(C)(C)C)C(=O)c2csnn2)c1`, `Cc1cc(C)cc(N(CC(=O)Nc2c(C)n(C)n(-c3ccccc3)c2=O)S(C)(=O)=O)c1` is higher in “activation (acetylation increase)” value: -48.8% for the first, -1.04% for the second.

First: Cc1ccc(S(=O)(=O)N(C)C[C@@H]2Oc3cc(C#Cc4ccncc4)ccc3S(=O)(=O)N([C@@H](C)CO)C[C@H]2C)cc1
Second: Cc1ccc(S(=O)(=O)N(C)C[C@@H]2Oc3cc(C#Cc4ccncc4)ccc3S(=O)(=O)N([C@H](C)CO)C[C@H]2C)cc1
The “activation (acetylation increase)” value of the first is higher: -83.9% for the first, -91.5% for the second.

Compared with `Cc1ccc(S(=O)(=O)N(C)C[C@H]2Oc3cc(C#Cc4ccncc4)ccc3S(=O)(=O)N([C@H](C)CO)C[C@H]2C)cc1`, `COc1ccc(S(=O)(=O)N(C)C[C@@H]2Oc3cc(C#CC4CC4)ccc3S(=O)(=O)N([C@H](C)CO)C[C@H]2C)cc1` is higher in “activation (acetylation increase)” value: -84% for the first, 18.8% for the second.

First: C[C@H]1CN([C@@H](C)CO)S(=O)(=O)c2ccc(C3=CCCC3)cc2O[C@@H]1CN(C)C
Second: C[C@@H]1CN([C@@H](C)CO)S(=O)(=O)c2ccc(C3=CCCCC3)cc2O[C@H]1CN(C)C
The “activation (acetylation increase)” value of the first is higher: 28.7% for the first, 13% for the second.

Compared with `Cn1c2c(c(=O)n(C)c1=O)C(c1cccc(F)c1)C(C#N)=C(N)O2` (centres undefined), `COc1ccc2c3c(n(C)c2c1)[C@H](CO)NCC31CCN(Cc2cc(-c3ccccc3)on2)CC1` is lower in “activation (acetylation increase)” value: 20.1% for the first, -102% for the second.

Going from `Cn1ncc2c(O/N=C(\N)c3ccc(C(F)(F)F)cc3)ncnc21` to `CC(C)OC(=O)CSc1nc2cccnc2n1-c1ccc(F)cc1`, the “activation (acetylation increase)” value rises from -61.7% to -7.32%.

First: CCOC(=O)CSc1nc2cc3c(cc2cc1C#N)OCCO3
Second: CCOC(=O)CN1C(=O)C(Sc2n[nH]c(-c3ccc(C)cc3)n2)CCc2ccccc21 (centres undefined)
The “activation (acetylation increase)” value of the first is higher: 6.89% for the first, 3.64% for the second.

Compared with `O=C(/C=C/c1ccc(F)cc1)NNC(=O)CCN1CCN(Cc2ccccc2)CC1`, `Cc1[nH]c(=O)c(C(=O)/C=C/c2ccccc2)c2c1CCCC2` is lower in “activation (acetylation increase)” value: 4.09% for the first, -103% for the second.

Going from `CC(=O)N1CCN(C(C)=O)C1c1ccccc1` to `CC1CCN(C(=O)COC(=O)c2ccc(Br)o2)CC1`, the “activation (acetylation increase)” value rises from -5.86% to 35.8%.

First: COc1ccc(OC)c(CNS(=O)(=O)c2cc(-c3cc(C)no3)ccc2OC)c1
Second: COc1ccc2c3c([nH]c2c1)[C@@H](CO)N(C(=O)c1ccccc1)CC31CCN(S(=O)(=O)c2cccs2)CC1
The “activation (acetylation increase)” value of the first is higher: 40.3% for the first, -4.29% for the second.

First: CCOc1ccc(S(=O)(=O)N(C)c2ccc(OCC(=O)N3c4ccc(C)cc4C4CN(C)CCC43)cc2)cc1 (centres undefined)
Second: CN1OC[C@@H]2CN(S(=O)(=O)c3cccc4ccccc34)[C@H](c3ccc(N4CCCCC4)cc3)C[C@@H]21
The “activation (acetylation increase)” value of the first is lower: -9.14% for the first, 30.2% for the second.

Going from `CN(C[C@H]1N[C@@H](CO)[C@@H]1c1ccc(C2=CCCC2)cc1)C(=O)c1ccc(F)cc1` to `Cc1ccc(C)n1-c1ccc(-c2nnco2)cc1`, the “activation (acetylation increase)” value rises from -85.2% to 5.89%.

Going from `Cc1cc(C)nc(N2CCC(C(=O)NCc3ccco3)CC2)n1` to `CC(C)CC(OC(=O)c1cccs1)C(=O)NCc1ccco1` (centres undefined), the “activation (acetylation increase)” value rises from 10.2% to 12.3%.

First: O=C1c2ccc(-c3ccc4c(c3)C(=O)N(CCCO)C4=O)cc2C(=O)N1CCCO
Second: O=C(Cn1cnc2c(nnn2Cc2ccc(Cl)cc2)c1=O)c1ccccc1
The “activation (acetylation increase)” value of the first is higher: 17.2% for the first, -24.2% for the second.

First: CNC[C@H]1Oc2ncc(C#CC3CCCCC3)cc2C(=O)N([C@H](C)CO)C[C@H]1C
Second: C[C@@H]1CN([C@H](C)CO)C(=O)CCCn2nncc2CO[C@H]1CN(C)S(=O)(=O)c1cn(C)cn1
The “activation (acetylation increase)” value of the first is higher: 10.7% for the first, -7.5% for the second.

In the case of `COc1cccc(OCc2nnc(SCC(=O)OCc3ccccc3)o2)c1`, the “activation (acetylation increase)” value was 26.1%.

Compared with `CO[C@H]1CN(C)C(=O)c2ccc(NS(=O)(=O)c3ccccc3)cc2OC[C@H](C)N(C(=O)NC(C)C)C[C@@H]1C`, `COc1ccc(CN(C)C[C@@H]2Oc3ccc(NS(=O)(=O)c4c(C)noc4C)cc3C(=O)N([C@H](C)CO)C[C@H]2C)cc1` is higher in “activation (acetylation increase)” value: 3.86% [at 21 µM] for the first, 11.3% [at 21 µM] for the second.

For `CCN(CC)CCNc1ccc(C)c2sc3ccc(O)cc3c(=O)c12`, the “activation (acetylation increase)” value was 12.6% [at 5 µM].

For `CCOC(=O)c1ccc(N2C(=O)CC(N3CCC(O)(c4ccc(Br)cc4)CC3)C2=O)cc1` (centres undefined), the “activation (acetylation increase)” value was 25.2% [at 10 µM].
